# Hit rate of the full screen: of about 260,000 compounds, about 1,500 (0.58%) were called active. Another 5% or so got no clear call; they are omitted. Not all results are given here. Results with a measured potency or affinity are listed apart. Values without a mark were called inactive.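 How the source made its calls: active means inhibition above a set limit at one or more doses, reproduced on every date tested; inconclusive means results disagree between test dates, or hit never tested in dose response; inactive means the rest.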
# Biological target: Virion infectivity factor (Human immunodeficiency virus type 1 group M subtype B (isolate BH10)) + Virion infectivity factor (Human immunodeficiency virus type 1 group M subtype B (isolate BRU/LAI)) + Virion infectivity factor (Human immunodeficiency virus type 1 group M subtype B (isolate PCV12)) + Virion infectivity factor (Human immunodeficiency virus type 1 group M subtype B (isolate HXB2)) + DNA dC->dU-editing enzyme APOBEC-3G (Homo sapiens) (UniProt P69720+P69721+P69722+P69723+Q9HC16)
# Test: inhibitors of Vif binding to APOBEC3G peptide, primary screen, biochemical, TR-FRET, GST-Vif 1-94, biotin-A3G peptide, dose response retest (AID 1117319);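 further: Vif residues 1-94 fused to GST binding biotinylated APOBEC3G peptide 110-148; 0% = full assay without inhibitor and 100% = GST in place of GST-Vif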
# Conditions: hits give high values
row,SMILES,inhibition
1,O=C(CCCCn1ccc(=O)[nH]c1=O)Nc1ccc(O)c(C(=O)O)c1,-11.5%
2,Cc1ccsc1-c1nc(CN(C)C(C2CC2)C2CC2)c(C)o1,4.23%
3,COc1cc2c(cc1OC)CN(Cc1nc3ccsc3c(=O)[nH]1)CC2,7.56%
4,COc1ccc(N2CCN(Cc3nc4c(c(=O)[nH]c(=O)n4C)n3CC(C)=O)CC2)cc1,8.98%
5,Cc1ccc(SCC(=O)Nc2ccc(N3CCOCC3)cc2)cc1C,-8.83%
6,COc1ccc(NC(=O)NNS(=O)(=O)c2ccc(OC)c(OC)c2)c(OC)c1,5.71%
7,O=C(Nc1ccc(S(=O)(=O)N2CCCCC2)cc1)c1ccccc1Cl,0.17%
8,Cc1ccc(CSCC(=O)NCc2ccc3c(c2)OCO3)cc1,14.3%
9,COc1cc2c(cc1OC)CN(C(=O)c1cccc(S(=O)(=O)N3CCc4ccccc43)c1)CC2,8.84%
10,Cc1cccc(NC(=O)CNC(=O)c2ccc3nc[nH]c3c2)c1C,9.97%
11,Cc1ccc(NC(=O)CN(C)C(=O)c2cccc(Br)c2)cc1,-1.1%
12,O=C(CNC(=O)c1cccc(-n2cccc2)c1)Nc1ccccc1Br,4.99%
13,CN(CC(=O)Nc1ccccc1Cl)C(=O)c1cccc(-n2cccc2)c1,-0.39%
14,CCN(CC(=O)Nc1ccc(NC(C)=O)cc1)C(=O)c1cccc(-n2cccc2)c1,16.2%
15,Cc1cccc(C)c1NC(=O)CN(C)C(=O)c1cccc(-n2cccc2)c1,9.97%
16,CN(CC(=O)Nc1ccccc1C(F)(F)F)C(=O)c1cccc(-n2cccc2)c1,6.51%
17,CCN(CC(=O)Nc1c(F)cccc1F)C(=O)c1cccc(-n2cnnn2)c1,-3.65%
18,O=C(CCNS(=O)(=O)c1ccc(F)cc1)N1CCN(c2ncccn2)CC1,-6.24%
19,Cc1oc2cc3oc(=O)c(CCC(=O)NCCC(=O)O)c(C)c3cc2c1C,2.04%
20,O=C(O)c1cccc2c1C(=O)c1cc([N+](=O)[O-])cc([N+](=O)[O-])c1-2,6.48%

row,SMILES,inhibition
1,COc1ccc(C2c3ccsc3CCN2C(=O)NC(C)(C)C)cc1 (centres undefined),-4.12%
2,COCCN(C(=O)COC(=O)CCOc1ccccc1)c1c(N)n(Cc2ccccc2)c(=O)[nH]c1=O,0.29%
3,COc1ccc(NC(=O)CSc2ncnc3c2cnn3Cc2ccccc2)cc1OC,23.2%
4,O=C(Nc1cccc2ccccc12)N1CCN(Cc2ccccc2)CC1,20.5%
5,COC(=O)CSc1nnc(-c2ccccn2)n1N,-2.48%
6,CCOC(=O)N1CCN(CC(=O)Nc2ccc(OC)cc2)CC1,-0.76%
7,Cc1ccc(C(CC(=O)N2CCCCC2)c2ccccc2)c(O)c1C (centres undefined),-1.48%
8,COc1cc(Cl)c(C)cc1NC(=O)CN1C(=O)C2CCCCC2C1=O (centres undefined),-15.8%
9,O=C(NCC1CCCO1)c1ccc(CS(=O)(=O)c2ccc(Cl)cc2)o1 (centres undefined),0.48%
10,Cc1ccc(CC(=O)NNC(=O)c2cccs2)cc1C,-2.08%
11,COc1ccc(C(Nc2ccccn2)c2oc(CO)cc(=O)c2O)cc1 (centres undefined),20.9%
12,O=c1cc(CO)oc(C(Nc2ccccn2)c2ccc(C(F)(F)F)cc2)c1O (centres undefined),10.8%
13,CN(c1ccccc1)S(=O)(=O)c1ccc(C(=O)NCC2CCCO2)cc1 (centres undefined),6.12%
14,O=[n+]1c2c(n([O-])c3cc(F)ccc31)CCCC2,11.7%
15,Cc1ccc2c(c1)n([O-])c1c([n+]2=O)CCCC1,1.62%
16,CCOc1ccc2c(c1)n([O-])c1c([n+]2=O)CCCC1,23.4%
17,O=[n+]1c2c(n([O-])c3cc(Br)ccc31)CCCC2,30%
18,O=[n+]1c2c(n([O-])c3c1CCCC3)CCCC2,3.36%
19,O=[n+]1c2c(n([O-])c3cc(F)c(N4CCCC4)cc31)CCC2,25.7%
20,O=[n+]1cc(-c2ccc(Br)cc2)n([O-])c2c1CCC2,3.02%

row,SMILES,inhibition
1,O=[n+]1c2c(n([O-])c3ccccc31)CCCC2,9.07%
2,Cc1ccc2oc3nc(C)c(C(=O)O)cc3c(=O)c2c1,3.05%
3,CCN(CC)CCn1c(=S)[nH]c2cc(C(=O)NCCc3ccc(OC)c(OC)c3)ccc2c1=O,-5.2%
4,S=c1[nH]nc2nnc3ccccc3n12,-8.57%
5,COCCN1C(=O)c2[nH]nc(-c3ccccc3O)c2C1c1ccc(OC)cc1 (centres undefined),4.2%
6,CCOC(=O)C1=C(C)N(C)C(=S)NC1c1cc(OC)ccc1OC (centres undefined),29.4%
7,Cc1ccc(NC(=O)N2CCC(C(=O)Nc3ccc(C)cc3C)CC2)cc1,-2.75%
8,COC(=O)C1CCN(S(=O)(=O)c2c[nH]c(=O)[nH]c2=O)CC1,-3.67%
9,CC(C)CN(CC(C)C)S(=O)(=O)N1CCC(C(=O)N2CCc3ccccc3C2)CC1,10.1%
10,O=C(CSc1ccc2nnc(-c3ccccn3)n2n1)N1CCOCC1,5.93%
11,CCOC(=O)C=Nc1c(N)n(C)c(=O)n(C)c1=O,-1.01%
12,CCCCSc1c(C)c2cc3c(cc2[nH]c1=O)OCO3,-11.4%
13,COc1cc(C(=O)NCc2ccco2)cc(OC)c1OC,-2.63%
14,COc1cc(C(=O)NC(=S)NCc2ccco2)cc(OC)c1OC,5.31%
15,N#CC1=C(N)OC2=C(CC/C2=C\c2ccccc2)C1c1ccccc1 (centres undefined),22.4%
16,Cc1ccc(/C=C2\CCC3=C2OC(N)=C(C#N)C3c2ccc(C)cc2)cc1 (centres undefined),20.9%
17,CCOC(=O)N1CCN(C(=O)CN(Cc2ccccc2)S(=O)(=O)c2ccc(OC)c(Cl)c2)CC1,-0.5%
18,O=C(OCc1nc2scc(-c3ccccc3)c2c(=O)[nH]1)c1cc([N+](=O)[O-])ccc1Cl,1.37%
19,CCN(CC)CCNC(=O)Cn1nc(Cc2cccnc2)c2ccccc2c1=O,-0.43%
